Reference: PubChem BioAssay AID588453 (National Center for Advancing Translational Sciences (NCATS), 2011)
Hit rate of the full screen: of about 390,000 compounds, about 4,000 (1%) were called active. Another 4% or so got no clear call; they are omitted. Calls follow the shape of the dose curve; as a rule, active = well fitted inhibition curve with a large enough effect; inconclusive = small, poorly fitted or top-dose-only effect; inactive = no such curve, though single readings can be large or run the other way. What follows is part of a selection rich in actives, with near analogues and random picks from the rest.

Each compound was assayed against Thioredoxin reductase 1, cytoplasmic (Rattus norvegicus) (UniProt O89049) (assay: qHTS Assay for Inhibitors of Mammalian Selenoprotein Thioredoxin Reductase 1 (TrxR1): qHTS). Conditions: recombinant rTrxR1, NADPH fluorescence consumption, selenite substrate; series mostly up to 114 µM; activity change, negative = inhibition: at the top concentration.
Chain of Thioredoxin reductase 1, cytoplasmic (Rattus norvegicus) (O89049 whole entry, looked up): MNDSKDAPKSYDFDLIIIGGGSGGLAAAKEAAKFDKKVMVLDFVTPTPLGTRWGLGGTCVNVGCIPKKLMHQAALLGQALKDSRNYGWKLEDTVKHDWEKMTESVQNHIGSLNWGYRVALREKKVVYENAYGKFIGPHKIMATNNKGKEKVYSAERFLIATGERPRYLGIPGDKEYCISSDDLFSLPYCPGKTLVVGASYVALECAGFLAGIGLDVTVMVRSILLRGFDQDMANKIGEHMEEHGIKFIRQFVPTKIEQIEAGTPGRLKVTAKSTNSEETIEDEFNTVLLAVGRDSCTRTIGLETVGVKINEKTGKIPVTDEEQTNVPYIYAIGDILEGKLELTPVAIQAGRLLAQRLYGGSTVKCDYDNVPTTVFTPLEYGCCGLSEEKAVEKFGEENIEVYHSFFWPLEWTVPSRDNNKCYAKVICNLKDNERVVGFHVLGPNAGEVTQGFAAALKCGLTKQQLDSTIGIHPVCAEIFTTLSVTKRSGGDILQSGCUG
Summary of the method: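 Rat TrxR1 (90 nM in the dispensed reagent) was pre-reduced with 400 uM NADPH for 5 min at room temperature, then incubated with compound for 15 min. After 400 uM selenite was added, NADPH fluorescence (Ex 340/Em 450 nm) was followed for 8 min.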
% is scaled to controls: 0 for no effect and ±100 for the full control effect; potency is read from the fitted curve at half-maximal effect.
Also: nearly all actives have a fitted effect of over 65% in size.

| SMILES | activity change, negative = inhibition | Potency |
| --- | --- | --- |
| COC(=O)c1ccc(NC(=O)CCc2c(C)nc3c(c(C)nn3-c3ccc(C)cc3)c2C)cc1 | -16% (inactive) | – |
| O=C(Nc1nsc(-c2ccccc2)n1)c1ccncc1 | 12.5% [at 57.1 µM] (inactive) | – |
| CCC(=O)Nc1nnc(S(=O)(=O)N(CC(C)C)c2ccccc2)s1 | 14.3% [at 57.1 µM] (inactive) | – |
| O=C(Nc1ccccc1Cl)N1CCC(CN2CCCC2)CC1 | -6.79% (inactive) | – |
| COc1ccccc1NC(=O)/C=C/C(N)=O | – | 12.6 µM (active) |
| O=[N+]([O-])c1c(NCCO)cc(Sc2nc3ccccc3s2)c2nonc12 | – | 1.12 µM (active) |
| Cc1cccc(-n2ncc(C(=O)N3CCN(c4ccc(Cl)cc4)CC3)c2C2CCN(C(=O)OC(C)(C)C)CC2)c1 | 5.36% (inactive) | – |
| COCCCn1c(-c2cccs2)nc2nc3ccccc3nc21 | 182% (inactive) | – |
| CCn1c(C)c(C)c2cc(C(=O)NCCc3cc(OC)ccc3OC)ccc21 | 18.4% [at 57.1 µM] (inactive) | – |
| OCC(CO)(CO)NCc1ccc(-c2ccccc2)cc1 | 5.61% (inactive) | – |
| CC(C)Oc1ccc(/C=C(\NC(=O)/C=C/c2ccco2)C(=O)NCCc2nc3ccccc3[nH]2)cc1 | – | 17.8 µM (active) |
| COc1ccc(/C=C(\NC(=O)c2ccc(OCC(C)C)cc2)C(=O)OCc2ccco2)cc1 | -27.7% (inactive) | – |
| O=C(NCC(c1cccnc1)N1CCc2ccccc21)c1cccc(C(F)(F)F)c1 (stereo not given) | -5.37% (inactive) | – |
| CCN1CCC(O)(/C=C/c2ccc(C)cc2)C(C(=O)/C=C/c2ccc(C)cc2)C1 (stereo not given) | – | 1.26 µM (active) |
| O=C(CSc1ccc(-c2ccco2)nn1)NCc1ccc2c(c1)OCO2 | -71.2% (inactive) | – |
| COCCNC(=O)CSc1nc(-c2ccccc2)[nH]c1-c1ccc(C)cc1 | 13.8% (inactive) | – |
| Cc1ccc(C)c(Cn2c(C)c(CNCc3ccc(F)cc3)c(C(=O)O)c2C)c1 | 20.8% (inactive) | – |
| CCOC(=O)c1c(C)oc2nc(C)nc(Nc3ccc(CC)cc3)c12 | 38.5% (inactive) | – |
| O=S(=O)(c1ccc(Cl)cc1)c1nnn2c1nc(NC1CCCC1)c1sccc12 | 29.3% (inactive) | – |
| CCOC(=O)c1c(NC(=O)CSc2cn(CCNC(=O)c3cccc(C(F)(F)F)c3)c3ccccc23)sc2c1CCC2 | 16.1% [at 11.4 µM] (inactive) | – |
| CCOC(=O)c1nnn(CC(=O)NC(=O)Nc2ccccc2F)c1C(=O)OCC | -3.22% (inactive) | – |
| CCCCS(=O)(=O)c1oc(-c2cccs2)nc1S(=O)(=O)c1ccccc1 | – | 0.447 µM (active) |
| CCc1cccc(NC(=O)c2cc(-c3ccccc3)n[nH]2)c1 | 10.9% (inactive) | – |
| CC1(C)CC(=O)C=C(NCc2ccncc2)C1 | -12.2% [at 57.1 µM] (inactive) | – |
| Cc1ccc(Cl)cc1NC(=O)CSc1nccn1C | 30% [at 57.1 µM] (inactive) | – |
| Cc1ccc(SCC(CC(C)C)N2CCN(CCc3ccccc3)CCC2=O)cc1 (stereo not given) | -13.2% (inactive) | – |
| CCn1c(CNC(=O)c2ccco2)nnc1SCC(=O)Nc1cccc(F)c1 | 27.1% (inactive) | – |
| NC(=O)CC[C@@H]1NC(=O)[C@H](CO)NC(=O)c2cc([N+](=O)[O-])cc(I)c2NCC[C@@H](C(N)=O)NC1=O | – | 70.8 µM (active) |
| Cc1nc2ccccn2c(=O)c1NC(=O)c1c(F)cccc1F | 16.1% [at 57.1 µM] (inactive) | – |
| C=CCn1c(=S)[nH]c2scc(-c3ccco3)c2c1=O | – | 39.8 µM (active) |
